# Source: ChEMBL document CHEMBL4513135, “CO-ADD screening of IQOG CSIS (Spain) compounds”
# “And” between values parts separate entries of the source, which are not always exact repeats. Equal entries are not always repeated. Results with a measured potency or affinity are listed apart.
# Test system: Escherichia coli
# Conditions: Concentration 32 ug.mL-1; ASSAY_TEST Inhibition of Bacterial Growth; detection method Absorption (OD600); MEDIA CAMHB; plate type 384well; NBS; CORNING #3640; time 18 hr, 32 ug/mL
smiles,measurement,value
C#CCN1CCc2nc(N)c(C#N)c(-c3ccccc3)c2C1,Inhibition,-14.9% and -16.29%
